According to PubChem BioAssay AID435005 (Broad Institute, 2010):
Among all 300,000 compounds or so, about 2,400 (0.8%) were called active. The sample as a whole holds a higher share of actives than the screen did. Values without a mark were called inactive.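 Rule for the calls: active = Every replicate reaches about 75%, or at least half do and their mean reaches it too (limit read from the data); inconclusive = At least half of replicates reach the limit but their mean does not; inactive = Under half of replicates reach the limit.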

Assay: INS-1E beta cell survival under cytokines – luminescence, primary screen (AID 435005);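 note: 0% = cytokine-treated negative control wells and 100% = positive control rescue; higher means more ATP so stronger rescue from cytokine killing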
Conditions: INS-1E cytokine-induced death, ATP luminescence, 48 h; active compounds read high; percent of positive-control rescue, neutral wells zero; concentration not given here

Row | Structure (SMILES) | protection from apoptosis
1 | CC(C)OCCCNc1ncnc2c1[nH]c1ccc(F)cc12 | 104% (active)
2 | Cn1cncc1C#Cc1c(-c2ccsc2)sc2ccccc12 | -6.24%
3 | COc1ccc(NC(=O)CN(C)C(=O)c2cc(C3CC3)nn2-c2ccccc2)cc1 | -6.53%
4 | CCN(CC)CCOc1ccc2c(c1)C(=NNC(=O)c1ccccn1)c1cc(OCCN(CC)CC)ccc1-2 | 107% (active)
5 | Cc1nnc(N/N=C/c2ccccn2)[nH]c1=O | 109% (active)
6 | CC(=O)NCC(=O)NC1CCCc2c1cnn2-c1ccccc1F (stereo not drawn) | -7.28%
7 | CCOc1ccc(-n2c(O)c(/C=N/c3ccnn3Cc3ccncc3)c3ccccc3c2=O)cc1 | -6.16%
8 | Cc1cc(N/N=C\c2ccc(Br)cc2)nc(-n2nc(C)cc2C)n1 | 101% (active)
9 | COc1cccc2sc3cc(NCC[C@@H]4CCCN4C)ccc3c(=O)c12 | -2.22%
10 | Cc1cccc(-n2ncc3c(=O)[nH]c(SCC(=O)Nc4cc(C)on4)nc32)c1 | 1.12%
11 | Cc1ccc(/C=C/C(=O)OCC(=O)NCc2ccc(Cl)cc2)o1 | 0.631%
12 | Cc1cccc(NC(=O)c2ccc(S(=O)(=O)N(C)c3ccccc3)cc2)n1 | -7.09%
13 | Cc1ccc(CNC(=O)COC(=O)C2CCC2)cc1 | -16.3%
14 | COc1ccc(S(=O)(=O)N2CCCCCC2)cc1NC(=O)Cc1ccc(OC)c(OC)c1 | -0.791%
15 | CC(C)CC[n+]1ccn(C2=C([O-])c3ccccc3C(=O)/C2=N\S(=O)(=O)c2ccccc2)c1 | 95% (active)
16 | Oc1ccc(/C=N/NC2=NCCCCC2)c(O)c1 | -2.33%
17 | COCCCNC(=O)CC1C[C@H](C(=O)N2CCCCC2)[C@@]2(CCc3ccccc3)c3[nH]c4ccccc4c3CCN2C1=O (stereo partly drawn) | -3.93%
18 | Cc1cc(C)nc(N/N=C/c2ccncc2)n1 | -0.736%
19 | C=CCC[C@H](Cc1ccc(F)cc1)C(=O)OC[C@H](C)NC(=O)[C@H](CC=C)CC(=O)N(CCO)Cc1ccccc1 | 2.93%
20 | O=C(N/N=C/c1ccc(OC(=O)c2ccccc2Cl)cc1)c1ccc(O)cc1 | -1.66%
21 | C=C(C)C(=O)O[C@H]1C/C(C)=C\C(=O)/C=C(\C)[C@H](O)[C@@H]2OC(=O)C(=C)[C@@H]21 | 96.8% (active)

Row | Structure (SMILES) | protection from apoptosis
22 | COc1ccccc1C(=O)OCC(=O)Nc1cccc(S(=O)(=O)NC2=NCCCCC2)c1 | -2.64%
23 | Clc1ccc(CN2CCN(/N=C/c3cccnc3)CC2)cc1 | -0.218%
24 | Cc1cccc(C(=O)NNC(=O)c2cccc([N+](=O)[O-])c2)c1 | -5.35%
25 | COc1ccc(S(=O)(=O)Nc2cccc3c2O[C@H](CN(C)S(=O)(=O)c2ccc(OC)cc2)[C@@H](C)CN([C@H](C)CO)C3=O)cc1 | -7.76%
26 | COc1ccc(CCNC(=O)COC(=O)c2cnc(Cl)c(Cl)c2)cc1 | -3.76%
27 | O=C(CSc1ccccc1)Nc1cccc(S(=O)(=O)N2CCCCC2)c1 | -5.41%
28 | NNC(=O)c1nnn(-c2nonc2N)c1CN1CCCC1 | 0.21%
29 | O=C(CSc1nc2ccccc2c(=O)n1Cc1ccc(F)cc1)NCC1CCCO1 (stereo not drawn) | -5.32%
30 | Cc1cc(N2CCN(S(=O)(=O)c3ccc(C)c(C)c3)CC2)c2ccccc2n1 | 10.4%
31 | O=C(Nc1ccccc1Cl)/C(Cl)=C(\Cl)S(=O)c1ccccc1 (stereo not drawn) | 123% (active)
32 | Cc1nc2ccccc2cc1OCc1ccc(F)cc1 | 95.4% (active)
33 | CCOC(=O)N1CCN(C(c2cccnc2)c2ccc3cccnc3c2O)CC1 (stereo not drawn) | 35.8%
34 | C=CC[C@@H](CC(=O)N[C@H](CO)Cc1ccccc1)C(=O)N[C@@H](COC(=O)[C@@H](CC=C)Cc1ccc(F)cc1)Cc1c[nH]c2ccccc12 | 2.3%
35 | CCN(C[C@H]1N[C@@](CC)(C(=O)OC)[C@H]2C(=O)N(Cc3ccccc3)C(=O)[C@@H]12)S(=O)(=O)c1ccc(C(F)(F)F)cc1 | 13.9%
36 | COc1ccc(C(=O)NCC(=O)N/N=C/c2ccc([N+](=O)[O-])o2)cc1OC | -11.1%
37 | C=CCC1(CC=C)CCCN1C(=O)c1cc(COc2ccc(-n3cncn3)cc2)on1 | 104% (active)
38 | CCCCCCc1cc2cc(-c3nnc(-c4ccccc4)o3)c(=O)oc2cc1O | 119% (active)
39 | Cc1ccc(S(=O)(=O)N2CCN(C(=O)Cn3c(=O)cnc4ccccc43)CC2)c(C)c1 | 3.1%
40 | CC(C)(C)OC(=O)C[C@H]1C/C=C\C[C@@H](CC(=O)N[C@H](CO)Cc2ccccc2)C(=O)NC[C@@H](c2ccccc2)OC1=O | 6.61%
41 | C[C@H](CO)N1C[C@H](C)[C@@H](CN(C)S(=O)(=O)c2ccc(F)cc2)Oc2ccc(NC(=O)CCC(F)(F)F)cc2C1=O | -4.6%
42 | O=C(CCCOc1ccccc1)NNC(=O)c1ccc(Cl)cc1 | -1.22%

Row | Structure (SMILES) | protection from apoptosis
43 | O=S(=O)(c1ccc(SCc2ccc(Br)cc2)nc1)N1CCOCC1 | -8.12%
44 | CSc1ncc(Sc2ccccc2)c(C(=O)O)n1 | -2.15%
45 | C=CC[C@H](CC(=O)NCCO)C(=O)N[C@@H](COC(=O)[C@@H](CC=C)Cc1ccc(F)cc1)Cc1c[nH]c2ccccc12 | 6.33%
46 | O=C1NC[C@@H](c2ccccc2)OC(=O)[C@H](Cc2ccc(F)cc2)CC/C=C/C[C@H]1CC(=O)N(CCO)Cc1ccccc1 | 5.81%
47 | CC1O[C@@H](OC2C(O)C(C)O[C@H](OC(=O)[C@]34CCC(C)(C)C[C@H]3C3=CCC5[C@@]6(C)CC(O)C(O[C@@H]7OC(CO)C(O)[C@@H](O)[C@@H]7O)[C@@](C)(C(=O)O)C6CC[C@@]5(C)[C@]3(CO)CC4)C2O[C@H]2OC(C)[C@@H](O[C@@H]3OCC(O[C@@H]4OC(CO)C(O)[C@H](O)C4O)[C@@H](O)[C@@H]3O)[C@H](O)C2O)C(O)C(O)C1O (stereo partly drawn) | -2.17%
48 | CCNC(=S)N1CCN(S(=O)(=O)c2ccc(Cl)s2)CC1 | -2.64%
49 | Cc1ccc(OCC(=O)Nc2ccccc2C(=O)NC2CC2)cc1 | -2.93%
50 | COc1cc(/C=C/C(=O)Nc2ccc(OC)c(S(=O)(=O)N3CCOCC3)c2)ccc1OCC#N | 4.79%
51 | Cc1cccc(-c2nc(Nc3ccc(O)cc3)c3ccccc3n2)c1 | -3.47%
52 | C=CCC[C@@H](Cc1ccc(F)cc1)C(=O)OC[C@@H](C)NC(=O)[C@H](CC=C)CC(=O)N(CCO)Cc1ccccc1 | -3.2%
53 | CC(C(=O)N1CCc2ccccc21)N(C)CC(=O)Nc1ccc(F)cc1 (stereo not drawn) | 6.77%
54 | NC(=O)c1c(Nc2nc3c(F)cccc3s2)sc2c1CCCC2 | -4.14%
55 | CCOc1ccc(-n2c(O)c(/C=N/Nc3nc(C)cc(C)n3)c3ccccc3c2=O)cc1 | 83.2% (active)
56 | CCOC(=O)c1cnc(-c2ccccc2)nc1Oc1ccc(C)cc1 | -3.84%
57 | O=Cc1cn(Cc2ccccc2)nc1-c1cccnc1 | 0.63%
58 | CCCCN(C(=O)C1=NN(c2cc(C)ccc2C)C(=O)CC1)c1c(N)n(CCC)c(=O)[nH]c1=O | 1.47%
59 | O=C(COC(=O)Cc1ccc([N+](=O)[O-])cc1)NC1CCCCCC1 | -5.89%
60 | COc1ccc(C(=O)NCC(=O)N/N=C/c2ccc([N+](=O)[O-])s2)cc1OC | 91.3% (active)
61 | COc1ccc(NC(=O)CNc2cc(S(=O)(=O)N3CCOCC3)ccc2N2CCOCC2)c(OC)c1 | -2.12%
62 | CCC(=O)OCCNc1nc(-c2ccccc2)nc2ccccc12 | 0.204%
63 | Oc1ccccc1/C=N/n1c(-c2cccs2)n[nH]c1=S | -8.28%

Row | Structure (SMILES) | protection from apoptosis
64 | COc1ccc(C(=O)Nc2cc(S(=O)(=O)N3CCCC3)ccc2Cl)cc1 | -1.79%
65 | Cc1c(Cl)c([N+](=O)[O-])nn1CCCC(=O)Nc1cc(Cl)ccc1Cl | 5.23%
66 | COc1ccc(CCNC(=O)COC(=O)Cc2ccccc2F)cc1 | -2.5%
67 | COc1ccc(C(=O)COC(=O)c2ccc([N+](=O)[O-])s2)cc1OC | 4.99%
68 | O=C1NC(Cc2ccc(O)cc2)c2nc3ccc(Cl)cc3c(=O)n2-c2ccccc21 (stereo not drawn) | -3.47%
69 | C[C@]12CC[C@H](O)CC1=CCC1C2CC[C@@]2(C)C1CC[C@@H]2NC(=O)CCC(=O)O (stereo partly drawn) | 0.606%
70 | Clc1cccc(N=C2NN=C(c3ccc4c(c3)OCCO4)CS2)c1 | 83.6% (active)
71 | C[C@H](CO)N1C[C@H](C)[C@@H](CN(C)C(=O)NC2CCCCC2)Oc2ccc(NC(=O)c3ccncc3)cc2C1=O | -8.1%
72 | N/C(=N\OC(=O)Nc1ccc(Cl)c(Cl)c1)c1ncc(C(F)(F)F)cc1Cl | -13.2%
73 | CC(C#N)OC(=O)c1cccnc1SCC(=O)Nc1ccc2c(c1)OCO2 (stereo not drawn) | 3.24%
74 | Cc1ccc(S(=O)(=O)N(C)CC(=O)NCC(c2ccc(F)cc2)N2CCOCC2)cc1 (stereo not drawn) | -2.01%
75 | CS(=O)(=O)c1ccc2nc(NC(=O)c3ccc(N4CCCC4=O)cc3)sc2c1 | 2.56%
76 | Cc1ccc(C(=O)NCCNC(=O)c2cnccn2)cc1 | -7.48%
77 | CCn1ccnc1CN(C)C(=O)c1cc(COc2ccc(-n3cncn3)cc2)on1 | -3.2%
78 | O=C(OCCN1C(=O)c2ccccc2C1=O)[C@@H]1CC(O)CN1S(=O)(=O)c1ccccc1[N+](=O)[O-] (stereo partly drawn) | 4.37%
79 | Cc1ccc(-n2[nH]c(C)c(/C=N/NC(=O)c3cccc([N+](=O)[O-])c3)c2=O)cc1C | 106% (active)
80 | O=C(COC(=O)c1cccnc1Cl)NC12CC3CC(CC(C3)C1)C2 | -1.6%
81 | CC(=O)C[C@H](O)CC(=O)[C@@H]1OC(=O)[C@@H](C)C/C=C\Cc2ccccc21 | -6.43%
82 | COc1cccc(/C=N/NC(=O)c2[nH]nc3c2CCc2ccccc2-3)c1O | 82.2% (active)
83 | COc1cccc(OCCCN2CCCCCC2)c1 | -3.45%
